The values that follow come from article PMC7862700, “An all-to-all approach to the identification of sequence-specific readers for epigenetic DNA modifications on cytosine”.

Assay in all cases: DAPPL (digital affinity profiling via proximity ligation, sequencing); 10 mM Tris-HCl pH 7.5, 50 mM NaCl, 1 mM DTT, 4% glycerol, room temperature, 30 min; GST-TFs on glutathione beads, 16-mer random dsDNA library, 0.1% formaldehyde crosslink after washing; high values mean tight binding
One experiment has as its target T1, FEV (Homo sapiens, UniProt Q99581 1-238).
T1 sequence: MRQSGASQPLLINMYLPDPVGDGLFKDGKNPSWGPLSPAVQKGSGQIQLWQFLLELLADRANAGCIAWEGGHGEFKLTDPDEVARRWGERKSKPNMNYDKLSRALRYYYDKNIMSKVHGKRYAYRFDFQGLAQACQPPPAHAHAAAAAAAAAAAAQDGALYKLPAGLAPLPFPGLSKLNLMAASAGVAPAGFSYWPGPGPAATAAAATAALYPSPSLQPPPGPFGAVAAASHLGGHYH
As to conditions: protein: recombinant; tags: N-terminal GST; dsDNA, one strand shown. In short, it runs like this: (§1)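 In yeast, human transcription factors were expressed with a GST fusion, then pulled down on glutathione beads and given DNA barcodes. Pooled with a tag-only sample, they were exposed to 200 nmole of a 16-mer random double-stranded DNA library (Tris/NaCl/DTT/glycerol buffer, room temperature, 30 min), washed, crosslinked with 0.1% formaldehyde, proximity-ligated using BsaI/T4 ligase for 1 h at 37 °C, PCR-amplified and read on an Illumina NextSeq500. Each hexamer's frequency of reads for a factor, divided by the matching frequency for the tag-only sample, gives the binding signal.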

The target of another experiment is ETV5 (Homo sapiens, UniProt P41161 1-510). As to conditions: protein: recombinant; tags: N-terminal GST; dsDNA, one strand shown. Summed up:
as §1

Another experiment deals with HSF1 (Homo sapiens, UniProt Q00613 1-529). As to conditions: protein: recombinant; tags: N-terminal GST; chain copies: 3; dsDNA, one strand shown. In short, it runs like this: as §1
Chain of HSF1 (Q00613 whole entry): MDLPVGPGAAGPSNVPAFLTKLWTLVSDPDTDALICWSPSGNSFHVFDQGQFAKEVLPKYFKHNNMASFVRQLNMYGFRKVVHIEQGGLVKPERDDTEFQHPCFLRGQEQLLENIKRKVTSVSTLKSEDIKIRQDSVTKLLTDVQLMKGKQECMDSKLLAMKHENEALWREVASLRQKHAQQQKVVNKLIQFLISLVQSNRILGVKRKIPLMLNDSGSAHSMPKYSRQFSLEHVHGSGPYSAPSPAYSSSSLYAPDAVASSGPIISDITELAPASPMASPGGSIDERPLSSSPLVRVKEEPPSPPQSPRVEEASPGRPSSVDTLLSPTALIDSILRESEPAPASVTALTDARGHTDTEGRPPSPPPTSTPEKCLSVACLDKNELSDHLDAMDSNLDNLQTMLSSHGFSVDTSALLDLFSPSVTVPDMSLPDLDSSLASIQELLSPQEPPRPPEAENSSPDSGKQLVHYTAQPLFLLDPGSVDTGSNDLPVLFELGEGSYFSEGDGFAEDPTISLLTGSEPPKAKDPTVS
Another experiment concerns the target T2, SPIC (Homo sapiens, UniProt Q8N5J4 1-248).
T2 sequence: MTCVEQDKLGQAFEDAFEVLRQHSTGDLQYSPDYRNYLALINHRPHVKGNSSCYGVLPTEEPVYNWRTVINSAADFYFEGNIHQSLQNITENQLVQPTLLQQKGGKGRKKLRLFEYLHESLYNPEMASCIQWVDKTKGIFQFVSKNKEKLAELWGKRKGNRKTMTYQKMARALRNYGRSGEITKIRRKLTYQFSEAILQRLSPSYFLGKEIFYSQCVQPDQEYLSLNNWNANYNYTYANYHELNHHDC
The conditions noted are these: protein: recombinant; tags: N-terminal GST; dsDNA, one strand shown. Summed up: as §1

For a further experiment, the target named is ELF4 (Homo sapiens, UniProt Q99607 1-663). The conditions noted are these: protein: recombinant; tags: N-terminal GST; dsDNA, one strand shown. Summed up:
as §1

A further experiment deals with T3, ELK4 (Homo sapiens, UniProt P28324-2 1-405).
T3 sequence: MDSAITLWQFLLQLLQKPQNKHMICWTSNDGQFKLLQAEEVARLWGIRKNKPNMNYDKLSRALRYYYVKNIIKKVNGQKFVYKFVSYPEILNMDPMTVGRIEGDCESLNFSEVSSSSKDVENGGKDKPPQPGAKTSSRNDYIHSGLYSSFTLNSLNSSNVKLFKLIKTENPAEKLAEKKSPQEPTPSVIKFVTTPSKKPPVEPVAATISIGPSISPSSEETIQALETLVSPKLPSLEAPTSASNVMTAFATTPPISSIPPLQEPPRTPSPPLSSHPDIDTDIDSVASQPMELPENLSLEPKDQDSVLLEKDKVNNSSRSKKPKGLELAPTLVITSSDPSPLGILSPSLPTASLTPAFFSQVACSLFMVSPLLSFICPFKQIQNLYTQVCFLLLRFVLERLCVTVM
As to conditions: protein: recombinant; tags: N-terminal GST; dsDNA, one strand shown. In short, it runs like this:
as §1

In the next experiment the target is T4, ETV2 (Homo sapiens, UniProt O00321 1-342).
T4 sequence: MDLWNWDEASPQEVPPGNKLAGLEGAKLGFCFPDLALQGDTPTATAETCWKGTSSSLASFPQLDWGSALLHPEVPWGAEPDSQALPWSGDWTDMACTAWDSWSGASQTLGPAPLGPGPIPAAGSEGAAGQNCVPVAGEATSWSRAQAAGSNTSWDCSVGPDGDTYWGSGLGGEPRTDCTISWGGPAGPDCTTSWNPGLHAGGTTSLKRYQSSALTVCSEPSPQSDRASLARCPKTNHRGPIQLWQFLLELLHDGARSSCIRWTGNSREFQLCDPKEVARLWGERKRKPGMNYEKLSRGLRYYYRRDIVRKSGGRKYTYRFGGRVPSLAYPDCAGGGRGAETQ
The conditions noted are these: protein: recombinant; tags: N-terminal GST; dsDNA, one strand shown. Summed up: as §1

The target in the next experiment is T5, ELF3 (Homo sapiens, UniProt P78545 1-371).
T5 sequence: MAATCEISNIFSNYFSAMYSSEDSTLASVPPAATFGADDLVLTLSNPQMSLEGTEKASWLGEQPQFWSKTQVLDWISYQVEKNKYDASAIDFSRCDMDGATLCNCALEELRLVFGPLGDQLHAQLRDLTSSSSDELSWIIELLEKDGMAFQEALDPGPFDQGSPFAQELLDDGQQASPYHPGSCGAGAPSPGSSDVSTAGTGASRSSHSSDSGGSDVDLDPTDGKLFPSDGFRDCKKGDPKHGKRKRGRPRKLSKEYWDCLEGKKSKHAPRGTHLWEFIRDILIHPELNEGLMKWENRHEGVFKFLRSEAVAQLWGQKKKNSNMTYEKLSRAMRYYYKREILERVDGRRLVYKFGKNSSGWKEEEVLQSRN
As to conditions: protein: recombinant; tags: N-terminal GST; dsDNA, one strand shown. In short, it runs like this:
as §1

Another experiment addresses CRX (Homo sapiens, UniProt O43186 1-299). The conditions noted are these: protein: recombinant; tags: N-terminal GST; dsDNA, one strand shown. In short, it runs like this: as §1
A further experiment concerns the target ETV1 (Homo sapiens, UniProt P50549 1-477). As to conditions: protein: recombinant; tags: N-terminal GST; dsDNA, one strand shown. Summed up:
as §1

The target of a further experiment is T6, ERF (Homo sapiens, UniProt P50548 1-548).
T6 sequence: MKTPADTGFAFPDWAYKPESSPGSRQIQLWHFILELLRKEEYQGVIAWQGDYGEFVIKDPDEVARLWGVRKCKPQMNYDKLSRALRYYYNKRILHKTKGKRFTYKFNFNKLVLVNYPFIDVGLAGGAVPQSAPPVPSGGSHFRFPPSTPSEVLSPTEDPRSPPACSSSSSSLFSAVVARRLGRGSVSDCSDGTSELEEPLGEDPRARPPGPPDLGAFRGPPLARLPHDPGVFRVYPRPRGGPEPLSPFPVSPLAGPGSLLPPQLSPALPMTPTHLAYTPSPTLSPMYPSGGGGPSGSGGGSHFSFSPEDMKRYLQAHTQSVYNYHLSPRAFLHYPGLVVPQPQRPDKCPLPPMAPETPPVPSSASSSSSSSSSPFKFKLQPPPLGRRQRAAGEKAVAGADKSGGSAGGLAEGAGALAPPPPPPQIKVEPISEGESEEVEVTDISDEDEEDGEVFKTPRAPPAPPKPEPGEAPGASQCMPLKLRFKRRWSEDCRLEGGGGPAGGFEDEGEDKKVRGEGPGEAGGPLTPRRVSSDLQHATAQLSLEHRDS
As to conditions: protein: recombinant; tags: N-terminal GST; dsDNA, one strand shown. Summed up:
as §1

A further experiment has as its target T7, ETV3L (Homo sapiens, UniProt Q6ZN32 1-361).
T7 sequence: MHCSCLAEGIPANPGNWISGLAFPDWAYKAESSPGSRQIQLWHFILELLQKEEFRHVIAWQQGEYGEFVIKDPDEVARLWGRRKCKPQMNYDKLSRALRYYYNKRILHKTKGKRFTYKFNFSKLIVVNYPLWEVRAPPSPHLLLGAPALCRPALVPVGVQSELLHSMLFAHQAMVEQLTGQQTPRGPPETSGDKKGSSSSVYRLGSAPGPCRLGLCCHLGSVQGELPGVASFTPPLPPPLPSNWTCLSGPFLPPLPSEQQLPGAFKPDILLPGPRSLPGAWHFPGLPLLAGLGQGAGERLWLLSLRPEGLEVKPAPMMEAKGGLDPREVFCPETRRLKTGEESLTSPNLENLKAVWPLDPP
The conditions noted are these: protein: recombinant; tags: N-terminal GST; dsDNA, one strand shown. Summed up:
as §1

The target of the next experiment is T8, ETS2 (Homo sapiens, UniProt P15036 1-469).
T8 sequence: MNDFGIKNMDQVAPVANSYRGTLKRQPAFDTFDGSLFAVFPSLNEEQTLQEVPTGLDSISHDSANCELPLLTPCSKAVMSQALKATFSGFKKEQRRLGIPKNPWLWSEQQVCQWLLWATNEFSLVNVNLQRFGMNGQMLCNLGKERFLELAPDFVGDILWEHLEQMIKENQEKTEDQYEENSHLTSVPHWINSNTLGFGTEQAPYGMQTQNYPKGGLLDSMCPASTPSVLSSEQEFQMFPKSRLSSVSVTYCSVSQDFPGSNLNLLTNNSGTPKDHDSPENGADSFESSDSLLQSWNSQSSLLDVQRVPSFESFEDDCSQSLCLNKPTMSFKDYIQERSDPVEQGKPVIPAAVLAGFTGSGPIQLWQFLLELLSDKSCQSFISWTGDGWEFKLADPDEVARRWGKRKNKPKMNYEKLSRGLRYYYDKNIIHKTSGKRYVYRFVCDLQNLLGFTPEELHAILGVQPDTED
The conditions noted are these: protein: recombinant; tags: N-terminal GST; dsDNA, one strand shown. In short, it runs like this:
as §1

The target of the next experiment is T9, SPDEF (Homo sapiens, UniProt O95238 1-335).
T9 sequence: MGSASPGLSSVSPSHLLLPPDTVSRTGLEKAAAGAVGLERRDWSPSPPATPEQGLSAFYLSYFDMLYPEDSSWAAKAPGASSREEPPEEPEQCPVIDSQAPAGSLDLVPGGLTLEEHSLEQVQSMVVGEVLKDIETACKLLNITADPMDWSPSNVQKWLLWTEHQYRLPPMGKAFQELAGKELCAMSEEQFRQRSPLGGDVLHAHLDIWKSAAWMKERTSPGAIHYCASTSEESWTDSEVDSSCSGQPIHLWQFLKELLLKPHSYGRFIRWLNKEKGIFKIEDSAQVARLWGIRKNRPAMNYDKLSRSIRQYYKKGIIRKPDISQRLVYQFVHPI
The conditions noted are these: protein: recombinant; tags: N-terminal GST; dsDNA, one strand shown. Summed up: as §1

In the next experiment the target is T10, ETV7 (Homo sapiens, UniProt Q9Y603 1-341).
T10 sequence: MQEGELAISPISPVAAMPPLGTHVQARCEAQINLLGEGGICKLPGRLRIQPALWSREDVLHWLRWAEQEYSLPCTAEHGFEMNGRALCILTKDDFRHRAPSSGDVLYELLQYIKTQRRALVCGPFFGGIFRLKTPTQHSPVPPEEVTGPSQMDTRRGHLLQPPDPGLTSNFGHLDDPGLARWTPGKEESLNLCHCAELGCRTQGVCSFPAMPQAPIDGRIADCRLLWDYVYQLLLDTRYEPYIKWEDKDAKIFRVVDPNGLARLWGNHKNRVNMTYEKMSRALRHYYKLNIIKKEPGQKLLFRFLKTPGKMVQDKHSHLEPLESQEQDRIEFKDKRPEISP
As to conditions: protein: recombinant; tags: N-terminal GST; dsDNA, one strand shown. Summed up: as §1

For another experiment, the target named is T11, ELF5 (Homo sapiens, UniProt Q9UKW6-2 1-255).
T11 sequence: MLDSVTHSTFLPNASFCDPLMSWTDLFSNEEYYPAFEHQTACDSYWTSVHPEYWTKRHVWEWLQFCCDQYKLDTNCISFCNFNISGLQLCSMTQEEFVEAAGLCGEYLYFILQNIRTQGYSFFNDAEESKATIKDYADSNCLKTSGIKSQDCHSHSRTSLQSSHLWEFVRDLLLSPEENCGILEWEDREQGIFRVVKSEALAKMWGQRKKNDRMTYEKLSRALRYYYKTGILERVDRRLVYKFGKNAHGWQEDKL
The conditions noted are these: protein: recombinant; tags: N-terminal GST; dsDNA, one strand shown. In short, it runs like this: as §1

The target in the next experiment is T12, ETV3 (Homo sapiens, UniProt P41162-2 1-143).
T12 sequence: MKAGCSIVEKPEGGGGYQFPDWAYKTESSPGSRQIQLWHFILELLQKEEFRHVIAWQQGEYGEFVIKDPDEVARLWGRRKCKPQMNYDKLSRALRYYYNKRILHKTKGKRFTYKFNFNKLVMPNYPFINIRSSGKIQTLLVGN
As to conditions: protein: recombinant; tags: N-terminal GST; dsDNA, one strand shown. In short, it runs like this: as §1

The next experiment has as its target ETV6 (Homo sapiens, UniProt P41212 1-452). The conditions noted are these: protein: recombinant; tags: N-terminal GST; dsDNA, one strand shown. Summed up:
as §1

Chain of CRX (O43186 whole entry): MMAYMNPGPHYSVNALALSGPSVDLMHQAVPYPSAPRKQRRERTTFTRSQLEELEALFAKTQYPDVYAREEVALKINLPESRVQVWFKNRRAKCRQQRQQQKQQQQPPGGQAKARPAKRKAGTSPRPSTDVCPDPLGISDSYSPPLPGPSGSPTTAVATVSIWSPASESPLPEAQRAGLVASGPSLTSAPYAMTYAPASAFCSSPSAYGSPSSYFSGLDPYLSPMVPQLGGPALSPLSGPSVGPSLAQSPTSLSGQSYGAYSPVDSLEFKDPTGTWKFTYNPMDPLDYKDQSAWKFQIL
Chain of ETV1 (P50549 whole entry): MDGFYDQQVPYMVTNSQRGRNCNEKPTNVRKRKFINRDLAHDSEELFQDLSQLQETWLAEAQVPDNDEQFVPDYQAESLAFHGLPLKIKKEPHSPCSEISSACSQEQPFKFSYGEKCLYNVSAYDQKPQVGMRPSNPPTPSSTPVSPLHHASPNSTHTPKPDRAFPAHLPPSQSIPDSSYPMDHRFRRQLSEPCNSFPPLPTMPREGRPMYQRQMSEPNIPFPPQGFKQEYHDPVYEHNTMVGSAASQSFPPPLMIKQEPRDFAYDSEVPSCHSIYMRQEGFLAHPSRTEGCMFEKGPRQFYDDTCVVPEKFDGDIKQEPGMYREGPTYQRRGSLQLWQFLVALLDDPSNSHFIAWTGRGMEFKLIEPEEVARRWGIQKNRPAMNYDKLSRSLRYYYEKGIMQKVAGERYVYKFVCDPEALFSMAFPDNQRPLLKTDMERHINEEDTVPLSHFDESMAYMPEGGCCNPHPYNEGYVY
Chain of ELF4 (Q99607 whole entry): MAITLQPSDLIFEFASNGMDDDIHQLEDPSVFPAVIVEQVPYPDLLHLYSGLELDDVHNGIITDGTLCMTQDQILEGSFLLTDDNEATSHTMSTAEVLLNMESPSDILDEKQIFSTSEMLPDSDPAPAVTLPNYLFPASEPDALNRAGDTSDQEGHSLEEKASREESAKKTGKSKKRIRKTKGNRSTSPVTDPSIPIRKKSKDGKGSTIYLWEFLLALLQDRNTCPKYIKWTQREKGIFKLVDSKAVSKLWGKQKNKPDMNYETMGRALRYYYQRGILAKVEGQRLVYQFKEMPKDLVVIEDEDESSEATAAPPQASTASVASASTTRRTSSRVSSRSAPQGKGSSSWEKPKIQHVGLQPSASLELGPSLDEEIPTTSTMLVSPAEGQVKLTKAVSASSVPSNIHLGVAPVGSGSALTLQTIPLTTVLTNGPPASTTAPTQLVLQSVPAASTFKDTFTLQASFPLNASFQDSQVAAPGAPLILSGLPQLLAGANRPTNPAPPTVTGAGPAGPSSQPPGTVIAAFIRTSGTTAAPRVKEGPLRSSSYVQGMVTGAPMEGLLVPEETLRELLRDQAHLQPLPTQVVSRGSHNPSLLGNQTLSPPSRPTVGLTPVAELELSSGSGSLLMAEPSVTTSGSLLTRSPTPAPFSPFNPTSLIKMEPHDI
Chain of ETV5 (P41161 whole entry): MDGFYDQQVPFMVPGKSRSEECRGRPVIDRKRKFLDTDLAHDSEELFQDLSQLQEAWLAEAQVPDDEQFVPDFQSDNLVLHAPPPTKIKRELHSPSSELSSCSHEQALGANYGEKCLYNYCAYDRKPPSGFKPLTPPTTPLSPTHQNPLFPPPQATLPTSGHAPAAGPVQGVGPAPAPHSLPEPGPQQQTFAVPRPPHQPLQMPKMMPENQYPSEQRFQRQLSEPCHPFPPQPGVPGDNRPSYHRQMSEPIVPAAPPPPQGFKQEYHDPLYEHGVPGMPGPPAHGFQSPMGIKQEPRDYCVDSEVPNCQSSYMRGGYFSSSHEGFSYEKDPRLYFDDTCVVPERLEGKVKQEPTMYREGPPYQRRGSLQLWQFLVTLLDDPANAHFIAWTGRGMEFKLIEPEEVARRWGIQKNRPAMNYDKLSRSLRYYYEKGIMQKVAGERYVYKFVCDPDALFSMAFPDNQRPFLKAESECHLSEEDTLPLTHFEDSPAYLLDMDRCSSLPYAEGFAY
Chain of ETV6 (P41212 whole entry): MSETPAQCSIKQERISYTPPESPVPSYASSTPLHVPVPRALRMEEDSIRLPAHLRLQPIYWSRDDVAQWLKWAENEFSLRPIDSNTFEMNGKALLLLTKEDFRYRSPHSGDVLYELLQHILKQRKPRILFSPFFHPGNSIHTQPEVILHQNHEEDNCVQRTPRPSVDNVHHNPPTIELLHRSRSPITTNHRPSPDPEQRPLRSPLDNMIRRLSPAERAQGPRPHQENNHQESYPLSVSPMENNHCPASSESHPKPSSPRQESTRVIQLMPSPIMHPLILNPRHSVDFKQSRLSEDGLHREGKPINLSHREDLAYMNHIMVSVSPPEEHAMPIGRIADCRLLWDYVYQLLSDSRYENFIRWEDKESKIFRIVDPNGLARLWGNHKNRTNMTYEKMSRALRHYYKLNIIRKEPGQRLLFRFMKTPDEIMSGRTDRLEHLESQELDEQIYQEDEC

As to CTACAT, the binding signal is 1.44 fold enrichment (6-mer frequency, TF over GST control) in the experiment with FEV; 1.45 fold enrichment (6-mer frequency, TF over GST control) with ETV5; 1.17 fold enrichment (6-mer frequency, TF over GST control) with HSF1; 1.51 fold enrichment (6-mer frequency, TF over GST control) with SPIC; 1.37 fold enrichment (6-mer frequency, TF over GST control) with ELF4; 1.33 fold enrichment (6-mer frequency, TF over GST control) with ELK4. Also, the binding signal with ETV2 was 1.31 fold enrichment (6-mer frequency, TF over GST control); with ELF3, 1.28 fold enrichment (6-mer frequency, TF over GST control); with CRX, 1.11 fold enrichment (6-mer frequency, TF over GST control); with ETV1, 1.41 fold enrichment (6-mer frequency, TF over GST control); with ERF, 1.66 fold enrichment (6-mer frequency, TF over GST control); with ETV3L, 1.41 fold enrichment (6-mer frequency, TF over GST control). In addition, the binding signal with ETS2 was 1.43 fold enrichment (6-mer frequency, TF over GST control); with SPDEF, 1.5 fold enrichment (6-mer frequency, TF over GST control); with ETV7 it was 1.32 fold enrichment (6-mer frequency, TF over GST control); in the experiment with ELF5, 1.53 fold enrichment (6-mer frequency, TF over GST control); in the experiment with ETV3, 1.44 fold enrichment (6-mer frequency, TF over GST control); with ETV6, 1.43 fold enrichment (6-mer frequency, TF over GST control).
